The results in this text go back to PubChem BioAssay AID1851 (National Center for Advancing Translational Sciences (NCATS), 2009).

Among all 16,000 compounds or so, about 5,100 (32%) were called active. Another 25% or so got no clear call; they are omitted. The call rests on the fitted dose curve; in most records, active means well fitted curve in the direction sought with a large enough effect; inconclusive means small, poorly fitted or top-dose-only effect, or effect the other way; inactive means no such curve, though single readings can be large or run the other way. The list shows a part of the results.
On the % scale 0 is the no-effect control and ±100 the full control effect.

For the experiment, the target named is Cytochrome P450 3A4 (Homo sapiens) (UniProt P08684). In words: Cytochrome panel assay with activity outcomes. Conditions: recombinant CYP, pro-luciferin dealkylation, luminescence, p450-cyp3a4; series mostly up to 57.1 µM.
Chain of Cytochrome P450 3A4 (Homo sapiens) (P08684 whole entry, looked up): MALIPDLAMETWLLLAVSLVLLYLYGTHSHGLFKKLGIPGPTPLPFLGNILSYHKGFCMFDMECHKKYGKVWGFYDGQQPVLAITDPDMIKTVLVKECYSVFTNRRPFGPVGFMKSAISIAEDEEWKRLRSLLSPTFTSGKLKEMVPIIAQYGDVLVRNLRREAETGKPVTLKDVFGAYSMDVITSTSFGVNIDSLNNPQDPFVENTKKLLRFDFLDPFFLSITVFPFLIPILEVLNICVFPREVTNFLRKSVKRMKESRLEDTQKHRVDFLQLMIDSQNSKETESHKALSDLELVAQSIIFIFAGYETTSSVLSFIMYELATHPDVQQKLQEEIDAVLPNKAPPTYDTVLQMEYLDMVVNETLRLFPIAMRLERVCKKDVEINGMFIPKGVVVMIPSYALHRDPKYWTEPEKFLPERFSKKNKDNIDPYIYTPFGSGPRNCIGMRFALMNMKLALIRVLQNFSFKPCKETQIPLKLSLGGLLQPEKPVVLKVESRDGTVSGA
As for `CCOC(=O)CN(C(=O)CCC(=O)Nc1cc(C)on1)C(C(=O)NC1CCCC1)c1cccnc1` (stereo unspecified), the activity, negative = inhibition was -13% [at 2.29 µM] (inactive).

A word on the AC50: it is the midpoint of the concentration-response curve, whichever way the signal moves. With `CC(=O)N(C)c1nnc(-c2cnccn2)s1`, the AC50 entry is “inactive”.

Regarding `Cc1noc(C)c1C(=O)N1CCC2(CCN(Cc3ccccc3)CC2)CC1`, the AC50 entry was “inactive”.

Regarding `CC[C@](N)(CCC(=O)O)C(=O)O`, the AC50 result was “inactive”.

For `Cn1cccc1C(=O)N1CCC2(CC1)CN(c1ccncc1)C2`, the AC50 result is “inactive”.

In the case of `Nc1ccccc1S(N)(=O)=O`, the AC50 result is “inactive”.

`COc1ccc2nc3c(c([Si](C)(C)C(C)(C)C)c2c1)Cn1c-3cccc1=O`: the AC50 is 1.58 µM (active).

As for `COc1ccc(-c2nc3cnc(N4CCOCC4)nc3n(CCC#N)c2=O)cc1`, the AC50 entry was “inactive”.

On to `CC(=O)c1cc(C#N)c(Oc2cccc(C(F)(F)F)c2)nc1C`, for which the AC50 entry is “inactive”.

For the molecule `Cn1nccc1C(=O)Nc1ccc(Cl)cc1`, the AC50 entry is “inactive”.

Take `N#CCCn1c(=O)c(-c2ccc(F)cc2)nc2cnc(N3CCOCC3)nc21`: the AC50 entry is “inactive”.

On to `CC(C)Nc1nc(Oc2ccc(Cl)cc2)cc(C(F)(F)F)n1`, for which the AC50 result was “inactive”.

Take `O=C(O)c1cccc(N2CCCC2=O)c1`: the AC50 is 8.91 µM (active).

Regarding `COc1ccc(CN2CCN(C(=O)CC(C)C)CC2)c(OC)c1OC`, the AC50 result is “inactive”.

For the molecule `COc1ccc(OC)c2c(=S)c3ccccc3[nH]c12`, the half-maximal activity concentration (AC50) was 7.94 µM (active).

On to `CC(=O)Nc1ccc(OCC(O)Cn2cnc3ccccc32)cc1` (stereo unspecified), for which the AC50 was 14.1 µM (active).

Turning to `CCC(=O)[C@@H](c1ccccc1)c1ccccn1`, the activity, negative = inhibition was -1.45% [at 11.4 µM] (inactive).

Turning to `CCn1c(COc2ccccc2)nnc1SCC(=O)c1cccc([N+](=O)[O-])c1`, the AC50 is 12.6 µM (active).

On to `CN(C)Cc1ccccc1-c1cncnc1NC1CC1`, for which the AC50 is 12.6 µM (active).

For the molecule `NC(N)=NC(=O)c1nc(Cl)c(N)nc1N`, the AC50 result is “inactive”.

Consider `O=C(Nc1nnc(SCc2ccc(Cl)cc2Cl)s1)C1COc2ccccc2O1` (stereo unspecified), for which the AC50 is 4.47 µM (active).

For the molecule `Cc1c(-c2c(C#N)c(N)nc3c2CCCCCC3)cnn1C`, the AC50 is 7.94 µM (active).

Turning to `CCCn1nnc(NC(=O)c2ccc(-c3cccc(Cl)c3)o2)n1`, the AC50 was 28.2 µM (active).

`CC(=O)c1cccc(NC(=O)c2csc(-n3nc(C)cc3C(F)(F)F)n2)c1`: the AC50 was 10 µM (active).

On to `COc1ccc(-n2c(C)nn(C)c2=O)cc1`, for which the AC50 entry was “inactive”.

With `O=S(=O)(c1cnccc1N1CCN(CCO)CC1)N1CCCC1`, the AC50 is 3.98 µM (active).

As for `CS(=O)(=O)N1CCC[C@@]2(CCN(c3ccncc3)C2)C1`, the AC50 is 7.94 µM (active).

For `N[C@H](CCC(=O)NCS(=O)(=O)O)C(=O)O`, the AC50 entry is “inactive”.

Take `CCN1C(=O)C(CC(=O)Nc2ccc(OC)cc2)N(Cc2cccnc2)C1=S` (stereo unspecified): the AC50 is 11.2 µM (active).

Turning to `Brc1ccc(-c2nnc(-c3ccccc3)c(N3CCSCC3)n2)cc1`, the AC50 entry was “inactive”.

Regarding `Nc1nc(-c2cccc([N+](=O)[O-])c2)cc(-c2cc(-c3cccc([N+](=O)[O-])c3)nc(N)n2)n1`, the activity, negative = inhibition is -1.01% [at 11.4 µM] (inactive).

For the molecule `N#C/C(=C\c1ccc(O)c(O)c1)C(=O)NCCc1ccccc1`, the AC50 was 3.98 µM (active).

As for `CC(=O)N/N=C/c1cc([N+](=O)[O-])ccc1OCCOc1ccccc1`, the AC50 entry was “inactive”.

In the case of `Cc1ccc2cc3cc(C(=O)N4CCCCC4C)oc3nc2c1` (stereo unspecified), the AC50 is 12.6 µM (active).

For `Cc1c(Nc2ncccc2C(=O)O)cccc1C(F)(F)F`, the activity, negative = inhibition is -24.2% [at 25.6 µM] (inactive).

On to `COc1nc(OCCNC(C)=O)nc(N(C)C)n1`, for which the activity, negative = inhibition was 4.84% [at 2.29 µM] (inactive).

Consider `Cc1nn(Cc2ccccc2Cl)c(C)c1NC(=O)CCCn1nc(C)c([N+](=O)[O-])c1C`, for which the half-maximal activity concentration (AC50) is 2.51 µM (active).

With `CC(C)OC(=O)C(C#N)c1nc2ccccc2nc1N1CCN(Cc2ccccc2)CC1` (stereo unspecified), the AC50 result is “inactive”.

Regarding `Brc1ccc(C2=Nn3c(nnc3-c3cccnc3)SC2)s1`, the AC50 is 3.55 µM (active).

For the molecule `Cc1sc(NC(=O)c2ccccc2)c(C(=O)NCCN(C)C)c1C`, the AC50 entry is “inactive”.

Regarding `C=CC[C@@H]1C=C[C@H](O/N=C(\C)CCN2CCc3nc(CC)c(CC)cc3C2)[C@H](CO)O1`, the activity, negative = inhibition is -75.9% [at 11.4 µM] (inactive).

`CCOc1ccc(NC(=S)NC(=O)/C=C/c2ccc(OC)c(OC)c2)c([N+](=O)[O-])c1`: the AC50 entry was “inactive”.

For the molecule `CC(C)CC(=O)O/N=C1\C(=O)N(c2ccccc2)c2ccccc21`, the activity, negative = inhibition was 18.9% [at 2.29 µM] (inactive).

For `O=c1cnc2cnc(Oc3cccc(Cl)c3)nc2n1C1CC1`, the AC50 result is “inactive”.

Turning to `CC(C)(C)c1ccc(OCC(=O)NNC(=O)Cc2cccs2)cc1`, the AC50 was 3.98 µM (active).

For `CCS(=O)(=O)N1CCC(C(=O)NCCN2CCN(Cc3ccccc3)CC2)CC1`, the AC50 entry was “inactive”.

Consider `CCN1C(=O)C=CC1=O`, for which the AC50 entry is “inactive”.

As for `Cc1ccc(CNC(=O)C2CCCN2C(=O)NCc2ccccc2)cc1` (stereo unspecified), the concentration at half-maximal activity (AC50) is 3.55 µM (active).

Take `CCCCCN1CC(O)=C(c2nc(-c3ccc(Cl)cc3)cs2)C1=N`: the AC50 entry is “inactive”.

Take `Cc1noc(C)c1C(=O)N1CCC2(CC1)CN(c1ncccn1)C2`: the AC50 entry was “inactive”.

Turning to `O=C(NCCc1ccc(Cl)cc1)Nc1cccc(Cl)c1`, the AC50 is 14.1 µM (active).

In the case of `COC(=O)c1ccccc1OCC(=O)N1CCN(c2ccc(Cl)cc2)CC1`, the AC50 was 15.8 µM (active).

`COc1ccc(OCCSc2ncn[nH]2)cc1`: the AC50 is 14.1 µM (active).

As to `O=c1nc2ccccc2c2n1CC(CN1CCN(c3cccc(Cl)c3)CC1)N2` (stereo unspecified), the AC50 entry is “inactive”.

Consider `Cn1cccc1C(=O)N1CCC2(CC1)CCN(c1ccncc1)CC2`, for which the AC50 entry was “inactive”.

`CCCS(=O)(=O)N1CCCC(C(=O)NCCN2CCC(Cc3ccccc3)CC2)C1` (stereo unspecified): the AC50 result was “inactive”.

`COc1ccc(-c2nc3ccccc3c(=O)n2N)cc1`: the activity, negative = inhibition was -5.9% [at 11.4 µM] (inactive).

As to `CCOc1ccc(NC(=O)CCNS(=O)(=O)c2ccc3c(c2)c(=O)n(C)c(=O)n3C)cc1`, the AC50 is 14.1 µM (active).

`Nc1ccccc1Oc1ncc(C(F)(F)F)cc1Cl`: the AC50 is 14.1 µM (active).

On to `CN1CCc2c(c3c(n2C)CCN(C)[C@H]3c2ccccc2F)[C@@H]1c1ccccc1F`, for which the AC50 is 7.94 µM (active).

As to `COc1cccc(Nc2ncc3nc(-c4cccs4)c(=O)n(Cc4cccs4)c3n2)c1`, the AC50 result was “inactive”.

For `CNC(=S)N1CCN(c2ccccc2OC)CC1`, the AC50 was 10 µM (active).

`C/C(=N\NC(=O)c1cccc(F)c1)c1ccc(Br)s1`: the AC50 result was “inactive”.

Regarding `Cc1nc(N=Nc2cc(S(=O)(=O)O)ccc2S(=O)(=O)O)c(COP(=O)(O)O)c(C=O)c1O`, the AC50 entry was “inactive”.

Regarding `CCOC(=O)c1c(NC(=O)CSc2nnc(C)s2)sc2c1CCCCC2`, the activity, negative = inhibition is -23.9% [at 2.29 µM] (inactive).

In the case of `CCC[C@@H]1C[C@@]1(CCC)C(NC(=O)c1cccs1)c1ccc(Cl)cc1` (stereo partly specified), the AC50 is 6.31 µM (active).
